Reference: PubChem BioAssay AID2023 (NMMLSC, 2009)
Values joined by “and” are separate entries in the source; they are usually repeats but may differ in a detail not shown here. Equal entries are not always repeated. In all, about 320,000 compounds went through this assay and about 1,100 (0.34%) were called active.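 Rule for the calls: active = GFP response vs DMSO above a set limit, about the screen mean plus 3 SD (cut at about 150% in these data); inconclusive = under 70 cell events counted for the yeast strain; inactive = the rest.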 Shown is part of a subset that was picked to be rich in actives. Where a structure was tested more than once in an assay, its records may differ in their call.

Experiment: modulators of LAP4-GFP expression in yeast, primary screen, S. cerevisiae, multiplex flow cytometry, MLPCN library (AID 2023)
Conditions: 3 h, at 10 µM, stronger effect = higher value, median GFP as percent of DMSO wells

GFP response vs DMSO, active:
Nc1ccccc1SC(C[N+](=O)[O-])c1ccccc1 (stereo unspecified) 209%
CC(Oc1ccc2ccccc2c1)C(=O)NNC(=S)NC(=O)c1ccco1 (stereo unspecified) 237%
COc1ccc(NC(=O)/C(Cl)=C(/Cl)S(=O)Cc2ccc(C)cc2)cn1 (stereo unspecified) 201%
C#CCOCCOCCOCCNc1nc(N2CCN(C(=O)CCCCCCCCCCNC(=O)[C@H](CCCCN)n3cc(C)nn3)CC2)nc(N2CCN(C(=O)CCCCCCCCCCNC(=O)[C@H](CO)n3cc(CCCSC)nn3)CC2)n1 155%
Oc1c(CN2CCN(c3ccc(F)cc3)CC2)cc(Cl)c2cccnc12 203%
Oc1ccc(Br)cc1/C=N/Nc1ccccn1 287%
O=C(c1ccc(Cl)c([N+](=O)[O-])c1)N1CCN(c2ccccc2)CC1 165%
Cc1cccc(Nc2nc3c(S(=O)(=O)c4ccccc4)nnn3c3ccccc23)c1C 783% [may fluoresce green]
CCc1ccc2c(c1)C1(NN=C(c3ccccc3)S1)C(=O)N2 (stereo unspecified) 169%
CC(C)[C@@H]1COC(c2cccc(C3=N[C@H](C(C)C)CO3)c2)=N1 163%
O=C(NNC(=S)NC(=O)c1cn(-c2ccccc2)nc1-c1ccccc1)c1ccncc1 159%

GFP response vs DMSO, 110% (inactive) and 152% (active):
O=C(O)Cc1csc(-c2cccc(Oc3ccccc3)c2)n1

GFP response vs DMSO, inactive:
CCC(=O)N1CCC(C(N)=O)(N2CCCCC2)CC1 95.6%
Cc1cc(=O)n2nc(N3CCCC(C(=O)NCc4ccc(Cl)cc4)C3)sc2n1 (stereo unspecified) 92.3%
Cc1onc(-c2c(F)cccc2Cl)c1C(=O)OCC(=O)N1C(C)CCCC1C (stereo unspecified) 107%
COc1ccc(O[C@H]2C=C[C@@H](c3ccccc3)O[C@@H]2CO/N=C/C[C@@H]2C=C[C@H](OC(C)=O)[C@@H](COC(C)=O)O2)cc1 111%
Cc1ccc2nc(SC(C)C(=O)NCc3ccco3)[nH]c2c1 (stereo unspecified) 111%
O=C(NCCc1ccccc1Cl)C1CCC(=O)N(CCCc2ccccc2)C1 (stereo unspecified) 87.4%
COc1cc(C(=S)N2CCOCC2)cc(OC)c1OC(=O)c1ccc([N+](=O)[O-])cc1[N+](=O)[O-] 91.2%
Oc1cccc(/C=N/Nc2ccc(Cl)nn2)c1O 89.6%
CCCCCCSc1ccc(-c2nc3ccc(Cl)cn3c2NCc2ccccc2)cc1 99.4%
COc1ccc(N(CC(=O)NCC2CCCO2)C(=O)CCC(=O)Nc2nccs2)c(OC)c1 (stereo unspecified) 91.8%
CC(C)(C)OC(=O)C[C@@H]1C/C=C\C[C@@H](CC(=O)N[C@H](CO)Cc2ccccc2)C(=O)NC[C@@H](c2ccccc2)OC1=O 83%
Cc1c(O)c(C)c2c(c1O)C(=O)C[C@@H](c1ccccc1)O2 99.7%
COc1ccccc1N1CCN(S(=O)(=O)c2ccc(Cl)cc2)CC1 110%
NC(=O)c1ccccc1N=Cc1ccc2ccccc2c1 88.2%
CCCc1ccc(OCCNC(=O)c2ccco2)cc1 83.5%
CCOc1ccc(C(c2c(C)[nH][nH]c2=O)c2c(C)[nH][nH]c2=O)cc1OCC 128%
O=C1CCN(CCCc2ccccc2)CCN1CCO 109%
O=C(CCC1CCN(C(=O)c2cccc(Cl)c2F)CC1)Nc1ccccc1 106%
O=C(CC1N=C2c3ccccc3N=C(SCc3ccccc3Cl)N2C1=O)NCc1ccco1 (stereo unspecified) 97.5%
CC(C)CC(=O)N1CCN(Cc2cccc(Cl)c2)CC1 102%
CCc1ccc(C2C(C#N)=C(N)Oc3n[nH]c(CC(=O)OC)c32)cc1 (stereo unspecified) 99.1%
O=C(NC1CCCCC1)c1ccc(-c2ccc(Cl)cc2)o1 118%
COc1cc(F)c(C2=CC(=O)CC(C)(C)C2)cc1F 118%
O=C(OC1CCOC1=O)c1cccc(S(=O)(=O)Nc2ccc(F)cc2)c1 (stereo unspecified) 95.1%
Cc1cc(O)c(Sc2ccccc2)c(=O)o1 109%
O=C(Nc1ccc(Br)cn1)c1ccc([N+](=O)[O-])o1 105%
COC(=O)Cc1cnc(NC(=O)CSc2nc(C(C)C)cc(=O)[nH]2)s1 114%
COc1ccc(C(=O)NC(=S)NNC(=O)c2c(-c3ccccc3)noc2C)cc1 102%
Cc1ccnc(NC(=O)CCNS(=O)(=O)c2ccc(C)c(C)c2)c1 81.8%
O=C(CCC(=O)OCc1cccc(C(=O)Oc2ccccc2)c1)Nc1cccc2ccccc12 104%
O=C(COC(=O)c1ccccc1Br)Nc1nnc(-c2ccccc2)o1 115%
CCc1ccc(S(=O)(=O)N/N=C\c2ccc([N+](=O)[O-])o2)cc1 87.6%
CC1=NNC(=O)C1Cc1c(Cl)cccc1Cl (stereo unspecified) 98.6%
COc1cnc(-c2ccccn2)nc1Oc1ccc(C(C)(C)C)cc1 107%
Cc1ccc(C(CNC(=O)Nc2ccccc2)N2CCN(C)CC2)cc1 (stereo unspecified) 102%
NC(=O)Cc1nc2scc(-c3ccc(Cl)cc3)c2c(=O)[nH]1 95.5%
CC12CN3CCN(CC(C3)/C1=N\NC(=O)c1ccccc1N)C2 102%
Cc1cccc(NC(=S)N2CCCC(c3nc4ccccc4[nH]3)C2)c1 (stereo unspecified) 93.9%
O=C1CCC/C=C\C[C@@H](CC(=O)N(CCO)Cc2ccccc2)C(=O)NCCO1 85.9%
Cc1cc(NC(=O)CN2C(=O)NC(CCc3ccccc3)C2=O)no1 (stereo unspecified) 92.5%
O=C(NCCS(=O)(=O)c1ccc(Br)cc1)c1ccccc1Cl 102%
O=C(Nc1ccc(Cl)cc1)c1cccc(OC(=S)N2CCOCC2)c1 65.6%
CCOc1ccc(-n2c(SC(C)C(=O)OC)nc3c(c2=O)SCC3)cc1 (stereo unspecified) 95.9%
CN(C)CCc1c[nH]c2ccc(Cn3cncn3)cc12 119%
Cc1cccc(C)c1NC(=O)C(c1ccccc1)N1CC(=O)Nc2ccccc21 (stereo unspecified) 90.5%
Cc1ccc2cccc(S(=O)(=O)N3CCN(c4ccccc4F)CC3)c2n1 110%
O=C(c1ccc(N2CCOCC2)c([N+](=O)[O-])c1)N1CCN(c2ccccc2F)CC1 96%
CC(C)(C)Nc1nc(-c2ccccn2)nc2ccccc12 90.7%
O=C(Nc1ccc2ccccc2c1)/C(=C/c1cccc(Br)c1)NC(=O)c1ccco1 91%
